Results on eight molecules are retold here after PubChem BioAssay (NCI).

Compounds without any hit were thinned out: in the full panel of roughly 83,000, 20% have a hit.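 Assay: single dose, 48 h. Readout: percent growth (0 = no net growth; negative = cell death). Active: <10.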 A number with no mark means an inactive call. Calls of active or inactive are those of the source.

Holding throughout (assay): NCI-60 one-dose screen, 48 h (100 = growth as untreated, 0 = no growth, -100 = all killed)
What all share (settings): 10 µM unless noted

In experiment [1] the test system is HCT-15 colon.
Experiment [2] relates to HT29 colon.
Experiment [3] concerns SNB-75 CNS.
For experiment [4], the system named is SNB-19 CNS.
Experiment [5] has as its system U251 CNS.
Experiment [6] has as its system PC-3 prostate.
Experiment [7] deals with SK-MEL-5 melanoma.
The test system of experiment [8] is UACC-62 melanoma.
Experiment [9] concerns LOX IMVI melanoma.
Experiment [10] concerns SK-MEL-28 melanoma.
The test system of experiment [11] is SK-MEL-2 melanoma.
Experiment [12] concerns EKVX NSCLC.
Experiment [13] concerns SN12C renal.
Experiment [14] deals with TK-10 renal.
The subject of experiment [15] is ACHN renal.
The test system of experiment [16] is A498 renal.
Experiment [17] relates to CCRF-CEM leukemia.
For experiment [18], the system named is MOLT-4 leukemia.
Experiment [19] deals with SR leukemia.
For experiment [20], the system named is UO-31 renal.

Consider `Nc1ccc(C2=NN(C(=O)c3cc(-c4ccc(Cl)cc4)nc4ccccc34)C(c3ccc(Cl)cc3)C2)cc1` (configuration not stated), for which the growth in [1] is 26.3%; in [2], 11.5%; in experiment [3], 67.5%; in experiment [4] it was 30.5%; in experiment [5], 31.5%; in experiment [6] it was 23.3%. The growth in [7] is 28.3%; in experiment [8], 38%; in [9], 48.3%; in experiment [10], 65%; in experiment [11], 34.7%; in experiment [12], 42.8%. The growth in experiment [13] is 56.5%; in [14] it was 55.3%; in experiment [15] it was 54.4%; in experiment [16], 31.1%; in [17] it was 17.8%; in experiment [18] it was 42.6%. Also, the growth in experiment [19] was 25.7%.
In the case of `C=C1C(=O)O[C@H]2[C@H]1CC/C(COC(=O)c1c[nH]c3ccccc13)=C\CC[C@@]1(C)O[C@@H]21`, the growth in experiment [1] is -69.5% (active); in [2], -59.8% (active); in experiment [3], -2.2% (active); in experiment [4], -40.3% (active); in experiment [5], -81.2% (active); in experiment [6] it was -52.1% (active). Further, the growth in experiment [7] was -98.2% (active); in [8], -69.1% (active); in experiment [9] it was -94.8% (active); in experiment [10], -63.8% (active); in [11], -41.3% (active); in experiment [12] it was -73.3% (active). The growth in experiment [13] is -46.5% (active); in experiment [14], -87% (active); in experiment [15] it was -77.8% (active); in experiment [16], -96.3% (active); in [17], -0.836% (active); in [18], -1.78% (active). For the same molecule, the growth in experiment [19] is -9.87% (active).
With `Cc1ccccc1NC(=O)c1sc2nc(C)c(C(C)O)cc2c1N` (configuration not stated), the growth was 35.3% in experiment [1]; 3.12% (active) in [2]; 53.9% in experiment [3]; 32.5% in [4]; 28.8% in experiment [5]; 60.9% in [6]. The growth in [7] was 31.4%; in experiment [8], 25.5%; in experiment [9], 44.2%; in experiment [10], 67.2%; in [11] it was 34.4%; in [12] it was 75.7%. Further, the growth in [13] was 51.3%; in experiment [14], 51.5%; in experiment [15], 78.3%; in experiment [16] it was 47.9%; in [17] it was 45.7%; in [18], 32.6%. In experiment [19], the growth is 4.46% (active).
Regarding `CC(=O)c1ccc(NC(=O)CSc2nnc(-c3cc(-c4ccc(C)cc4)nc4ccccc34)o2)cc1`, the growth is 56.7% in [1]; 68.2% in experiment [2]; 62.1% in experiment [3]; 43.2% in [4]; -59.8% (active) in experiment [5]; 53.4% in experiment [6]. Further, the growth in experiment [7] was 68.7%; in [8], 90.7%; in experiment [9] it was 31.9%; in experiment [10], 99.3%; in experiment [11], 81.5%; in experiment [12], 78.3%. In addition, the growth in experiment [13] was 20%; in experiment [14], 43%; in experiment [15], 63.6%; in experiment [16], 70.5%; in experiment [17] it was 53.6%; in experiment [18], 43.5%. The growth in [19] is -12.5% (active).
In the case of `Cc1cc(Nc2nc(SCc3ccc(C(=O)Nc4ccc(F)cc4N)cc3)nn3cccc23)n[nH]1`, the growth in [1] is 22.6%; in experiment [2], 4.22% (active); in experiment [3], 29.2%; in [4], 43.8%; in experiment [5], 25%; in experiment [6] it was 28%. Moreover, the growth was 7.54% (active) in [7]; 24.2% in experiment [8]; 30.1% in [9]; 68.7% in experiment [10]; 18.2% in experiment [11]; 31% in [12]. Further, the growth was 29% in [13]; 48.8% in experiment [14]; 21.1% in experiment [15]; 5.84% (active) in experiment [16]; 9.8% (active) in experiment [17]; 6.29% (active) in experiment [18]. In addition, in experiment [19], the growth was 13.3%.
As to `CC(=O)[C@@H]1CC[C@]2(C(=O)O)CC[C@]3(C)[C@H](CC[C@@H]4[C@@]5(C)Cc6c([nH]c7ccccc67)C(C)(C)[C@@H]5CC[C@]43C)[C@@H]12`, the growth is 44.3% in [1]; 68.6% in experiment [2]; 94.7% in [3]; 70.2% in experiment [4]; 45% in experiment [5]; 71.8% in [7]. Also, the growth in experiment [8] is 67.9%; in experiment [9], 50.1%; in experiment [10], 78.5%; in [11], 79.5%; in [12], 42.3%; in experiment [13], 69.3%. The growth in [20] is 48.6%; in experiment [14], 63.6%; in experiment [15], 46.5%; in experiment [16] it was 61.7%; in [17], 62.9%; in experiment [18], 49.6%. Also, the growth in experiment [19] is 73.5%.
For the molecule `CCc1ccc(OCc2ccccc2C(=O)Nc2ccc3nc(C)cc(N)c3c2)cc1`, the growth in experiment [1] was -75.4% (active); in experiment [2] it was -87.4% (active); in experiment [3], -95.1% (active); in experiment [4], -80.6% (active); in [5], -90.9% (active); in experiment [6], -88.1% (active). Besides, the growth in experiment [7] was -90.5% (active); in experiment [8], -92.6% (active); in experiment [9] it was -83.9% (active); in experiment [10], -93.9% (active); in experiment [11] it was -83.1% (active); in [12], -56.2% (active). Besides, the growth in [13] is -79.7% (active); in experiment [14] it was -93.5% (active); in experiment [15], -100% (active); in experiment [16], -94.3% (active); in [17] it was -53.4% (active); in experiment [18], -74.4% (active). Moreover, the growth in experiment [19] is -61.2% (active).
Take `O=S(=O)(Nc1nccs1)c1ccc(Nc2nc(-c3ccncc3)cs2)cc1`: the growth in experiment [1] is 103%; in experiment [2], 120%; in experiment [3], 84.7%; in experiment [4], 101%; in experiment [5], 95.2%; in [6] it was 96.8%. For the same molecule, the growth in experiment [7] was 107%; in [8], 94.7%; in experiment [9], 95.8%; in experiment [10] it was 109%; in experiment [11], 105%; in [12], 107%. Further, the growth in experiment [13] is 97.4%; in experiment [14], 120%; in experiment [15], 99.5%; in experiment [16], 113%; in [17] it was 104%; in [18] it was 117%. For the same molecule, in experiment [19], the growth was 111%.
